Reference: PubChem BioAssay AID2315 (National Center for Advancing Translational Sciences (NCATS), 2010)
Among all 290,000 compounds or so, about 27,000 (9.3%) were called active. The full list was thinned out, with actives kept by preference. A number with no mark means an inactive call. Cut-off read from the data, not from the text of the source: active = inhibition mostly above about 28% (no sharp cut-off); inactive = mostly below about 43%.

Experiment: A qHTS for Small Molecule Inhibitors of Shiga Toxin; note: 0% is about no effect
Details: Vero cells, Shiga toxin protein synthesis inhibition reporter; at 38.7 µM, stronger effect = higher value

| SMILES | inhibition |
| --- | --- |
| Cc1cccc(-n2c(C)nc3cc(C(=O)N4CCC5(CC4)OCCO5)ccc32)c1 | 13.6% |
| CCOc1ccc2nc(C(=O)N3CCCC(C)C3)sc2c1 (stereo not drawn) | 129% (active) |
| CC12CCC(C(=O)N(NC(=O)c3ccccc3O)C1=O)C2(C)C (stereo not drawn) | 10.2% |
| COc1ccc2nc(C)cc(Nc3cccc(C(=O)O)c3)c2c1 | -3.88% |
| Cc1ccc(S(=O)(=O)N(C)C)cc1NC(=O)COC(=O)C1COc2ccccc2O1 (stereo not drawn) | -6.06% |
| CCC(C)NC(=O)CSC1=Nc2ccccc2C2=NC(CCC(=O)NCc3ccco3)C(=O)N12 (stereo not drawn) | -9.08% |
| O=C(CSc1nc2ccccc2o1)N1CCN(c2ccccc2)CC1 | -6.06% |
| COc1ccc2c(C)cc3nnnn3c2c1 | -4.48% |
| COc1cccc(-c2nnc(N(C)C(=O)c3ccno3)s2)c1 | 30.2% |
| N#Cc1cccc(CSc2ncnc(N)n2)c1 | 3.32% |
| Cc1cccc(OCC(=O)Nc2ccc(NC(=O)c3ccco3)c(C)c2)c1 | -4.8% |
| Cc1ccc(C(=O)N2CCC(n3nccc3NC(=O)Nc3cccc(F)c3)CC2)cn1 | -8.38% |
| COc1ccc(N(CC(=O)Nc2cccc3ccccc23)S(C)(=O)=O)c(OC)c1 | -3.17% |
| CN1OC(COC(=O)c2ccc(Cl)cc2)CC1c1ccccc1 (stereo not drawn) | 50.7% (active) |
| Cc1ccccc1NC(=O)N1CCCC1C(=O)NCc1ccccc1 (stereo not drawn) | -8.06% |
| COC(=O)c1cc(NC(=O)c2cccnc2)ccc1N1CCOCC1 | 26.8% |
| O=C(NNS(=O)(=O)c1ccc(F)cc1)c1ccc([N+](=O)[O-])cc1Cl | 30.1% |
| COC(=O)c1cc(CNC(=O)CC(C)c2ccccc2)ccc1OC (stereo not drawn) | -4.17% |
| CC(NC(=O)C(=O)NN=C1CCC(C(C)(C)C)CC1)c1ccccc1 (stereo not drawn) | -9.73% |
| COc1ccc(S(=O)(=O)NC(C)C(=O)N2CCCCCC2)cc1 (stereo not drawn) | -16.1% |
| Cc1ccc(-c2noc(C3CCCN(C(=O)c4cccc(Cl)c4)C3)n2)o1 (stereo not drawn) | 69.1% (active) |
| COc1ccc(C(=O)CSc2nnc(-c3ccco3)o2)cc1 | 10.9% |
| O=C(Cn1ncc2c3ccccc3n(Cc3ccccc3)c2c1=O)NCc1ccccn1 | 16.1% |
| COc1ccccc1-c1nnc(SCC(=O)Nc2ccccc2)o1 | 22.9% |

| SMILES | inhibition |
| --- | --- |
| CC(C)(C)c1ccc(OC(=O)N2CCCCC2)cc1 | 104% (active) |
| COCc1cc(=O)oc2cc(NS(=O)(=O)c3ccc(C)cc3)ccc12 | 7.5% |
| COC(=O)c1ccc(COC(=O)c2cnc(Cl)c(Cl)c2)cc1 | 87.3% (active) |
| COc1cccc(NC(=O)C(C)Oc2ccccc2)c1 (stereo not drawn) | -3.55% |
| COc1ccc2nc(Nc3nc4ccc(NC(C)=O)cc4s3)sc2c1 | 35.3% |
| C/C(=N\NC(=O)c1ccccc1F)c1ccccn1 | 61.3% (active) |
| CCNC(=S)N(CCN(CC)CC)Cc1cc2cc3c(cc2[nH]c1=O)OCO3 | -7.63% |
| CC1CCC(NC(=O)CN(C)S(=O)(=O)c2ccc3c(c2)c(=O)n(C)c(=O)n3C)CC1 (stereo not drawn) | -2.58% |
| Cc1ccccc1C(=O)N1CCC(C(=O)Nc2ccc(S(=O)(=O)N(C)C(C)C)cc2)CC1 | 24.6% |
| Cc1n[nH]c(=O)n1-c1ccc(C(C)C)cc1 | -1.39% |
| Cc1cc(C)c(S(=O)(=O)N(C)CC(=O)NCC2CCCO2)c(C)c1 (stereo not drawn) | -2.86% |
| O=C(NCCc1c[nH]c2ccccc12)c1cccc(Br)c1 | 22.8% |
| CC(C)C(=O)Nc1cccc(NC(=O)c2ccc([N+](=O)[O-])cc2Cl)c1 | 16.6% |
| Cc1ccc(C(=O)CCC(=O)N(C)CC(=O)Nc2c(Cl)cccc2Cl)cc1 | 12.9% |
| O=C(CNC(=O)c1ccccc1F)c1ccc(Br)cc1 | 79.7% (active) |
| CC(Sc1nnc(-c2ccccc2F)n1C1CC1)C(N)=O (stereo not drawn) | -9.07% |
| COc1ccc(Nc2ncnc3sc(-c4ccccc4)cc23)c(OC)c1 | 4.65% |
| COCn1c(COc2ccccc2)nc2ccccc21 | 13.8% (active) |
| COc1ccc(NC(=O)C2COc3ccccc3O2)cc1 (stereo not drawn) | 70.7% (active) |
| CCn1ccnc1CN(C)C(=O)c1cc(COc2ccc(Cl)cc2OC)on1 | 49.5% (active) |
| O=C(O)c1ccccc1-c1ccccc1C(=O)Nc1nccs1 | 16.1% |
| O=C(/C=C/c1ccc(Cl)c([N+](=O)[O-])c1)c1ccc(O)cc1 | 10.6% |
| COc1ccc(C(CNC(=O)COc2ccc([N+](=O)[O-])cc2)N2CCCCC2)cc1 (stereo not drawn) | -4.67% |
| COC(=O)c1ccccc1NC(=S)NC(=O)c1ccccc1F | -1.7% |
